{"source": "PubChem BioAssay (NCATS)", "note": "Records with an inconclusive call do not appear. The source made the active and inactive calls. Calls come from the whole dose curve; as a rule, active = well fitted activation curve with a large enough effect; inconclusive = small, poorly fitted or top-dose-only effect; inactive = flat fitted curve, though single readings scatter."}
{"test": "Primary redox qHTS assay for identification of artifact compounds. (AID 1845223)", "conditions": "Amplex Red/HRP redox cycling with DTT, fluorescence; series mostly up to 53.8 µM; redox activity (% of DA3003): at the top concentration", "from_the_text": "PI: Alexander Tropsha Ph.D.\nUNC Eshelman School of Pharmacy\nUniversity of North Carolina, Chapel Hill, North Carolina\nHits from high-throughput screening (HTS) of chemical libraries are often false positives due to their interference with the assay detection technology. In response to this problem, we generated the largest publicly available library of chemical liabilities and developed a free webtool to predict HTS artifacts, both of which are described herein. More specifically, we generated, curated, and integrated HTS datasets for thiol reactivity, redox activity, and luciferase (firefly and nano) activity. Using these curated datasets, we developed and validated several Quantitative Structure-Interference Relationship (QSIR) models to predict nuisance behavior. […] These models were employed for virtual profiling of the National Center for Advancing Translational Science's (NCATS) in-house library, and 256 compounds for each assay were selected for the experimental validation of nuisance behavior. The BA for these external predictions ranged from 58 to 78% for compounds within the applicability domains of the models. […] The models developed in this study, along with aggregation models previously developed by our group (SCAM Detective) were implemented in \"Liability Predictor,\" an online tool which may be used as part of chemical library design or for triaging HTS hits. Both the models and the curated datasets are publicly available at https://liability.mml.unc.edu/.\nSEQUENCE No. (e.g., 1, 2, 3, etc.); […] (e.g., Cells, Incubation, Reagent, etc.); VALUE; DESCRIPTION.\n1; Reagent; 3 uL; Amplex Red and HRP mixture.\n2; Compounds and control; 16 nL; Kalypsis pin tool (Wako USA) equipped with a 1536-well pin head. […]\n6; Detection; Fluorescence, ViewLux microplate reader, 525 nm excitation, 598 nm emission.\nNOTES (numbers refer to Sequence numbers above)\n1. 3 uL of a mixture containing Amplex Red (25 uM final concentration) and horseradish peroxidase (HRP; 250 mU/mL final concentration) in assay buffer (HBSS) was dispensed into all wells of a 1536-well assay plate (solid-bottom black plate; Greiner Bio One, Monroe, NC).\n2. A Wako Pin-tool (Wako Automation, Richmond, VA) was used to transfer 16 nL of compounds (consisting of 7-plates in qHTS format, final concentration range 18.3 nM to 114 uM) or control DA3003 (final concentration range 1.22 nM to 40 uM).\n3. 15 min. incubation at room temperature protected from light.\n4. 1 uL of DTT (prepared fresh; final concentration 250 uM) was dispensed for a final assay volume of 4 uL.\n5. Plates were centrifuged (121xg, 15 seconds) and incubated for 30 minutes at room temperature protected from light.\n6. Samples were read for fluorescence (Ex/Em = 525(20)/598(25) nm) on a ViewLux CCD imager (PerkinElmer). Data were normalized to DMSO (0% activity) and DA3003 (10 uM final concentration; 100% activity) and the resulting percent inhibition data were fitted to a 4-parameter Hill equation using NCATS in-house software."}
{"compound": "CC(=O)NC(Cc1ccccc1)C(=O)O", "note": "(stereo not given)", "redox activity (% of DA3003)": "6.83% [at 85.7 µM] (inactive)"}
{"compound": "Cc1ccc2nc(N)[nH]c(=O)c2c1Sc1ccncc1", "redox activity (% of DA3003)": "-4.89% (inactive)"}
{"compound": "O=C(CCCN1CCN(c2ccccn2)CC1)c1ccc(F)cc1", "redox activity (% of DA3003)": "18.9% (inactive)"}
{"compound": "COc1ccc2cc1Oc1ccc(cc1)C[C@H]1c3c(cc4c(c3Oc3cc5c(cc3OC)CCN(C)[C@@H]5C2)OCO4)CCN1C", "redox activity (% of DA3003)": "15% (inactive)"}
{"compound": "CCOC(=O)[C@H](CCc1ccccc1)N[C@@H](C)C(=O)N1C(=O)N(C)C[C@H]1C(=O)O", "redox activity (% of DA3003)": "0.558% (inactive)"}
{"compound": "Nc1nc2c(ncn2CCC(CO)CO)c(=O)[nH]1", "redox activity (% of DA3003)": "-11.3% (inactive)"}
{"compound": "Nc1ccc(S(=O)(=O)Nc2nccs2)cc1", "redox activity (% of DA3003)": "-2.35% (inactive)"}
{"compound": "C[C@@H]1C[C@H]2[C@@H]3C[C@H](F)C4=CC(=O)C=C[C@]4(C)[C@@]3(F)[C@@H](O)C[C@]2(C)[C@@]1(O)C(=O)CO", "redox activity (% of DA3003)": "1.29% (inactive)"}
{"compound": "Cn1c(=O)c2c(ncn2CC2OCCO2)n(C)c1=O", "redox activity (% of DA3003)": "-5.5% (inactive)"}
{"compound": "CC(C)(O)c1ccccc1CC[C@@H](SCC1(CC(=O)O)CC1)c1cccc(/C=C/c2ccc3ccc(Cl)cc3n2)c1", "redox activity (% of DA3003)": "-3.86% (inactive)"}
{"compound": "Cc1cc(N)c2ccccc2[n+]1CCCCCCCCCC[n+]1c(C)cc(N)c2ccccc21", "redox activity (% of DA3003)": "-3.71% (inactive)"}
{"compound": "CCN(CC)C(=O)Nc1ccc(OCC(O)CNC(C)(C)C)c(C(C)=O)c1", "note": "(stereo not given)", "redox activity (% of DA3003)": "-0.0934% (inactive)"}
{"compound": "CCCCc1ncc(/C=C(\\Cc2cccs2)C(=O)O)n1Cc1ccc(C(=O)O)cc1", "redox activity (% of DA3003)": "-2.82% (inactive)"}
{"compound": "CS(=O)(=O)c1ccc([C@@H](O)[C@@H](CF)NC(=O)C(Cl)Cl)cc1", "redox activity (% of DA3003)": "-6.07% (inactive)"}
{"compound": "CCCCOc1cc(C(=O)OCCN(CC)CC)ccc1N", "redox activity (% of DA3003)": "-7.1% (inactive)"}
{"compound": "C[C@@H]1CN(c2c(F)c(F)c3c(=O)c(C(=O)O)cn(C4CC4)c3c2F)C[C@H](C)N1", "redox activity (% of DA3003)": "-2.75% [at 11.5 µM] (inactive)"}
{"compound": "COc1ccc2[nH]c(S(=O)Cc3ncc(C)c(OC)c3C)nc2n1", "note": "(stereo not given)", "redox activity (% of DA3003)": "-0.752% (inactive)"}
{"compound": "CCN(CC)CCNC(=O)c1cc(Cl)c(N)cc1OC", "redox activity (% of DA3003)": "-1.54% (inactive)"}
{"compound": "CC(C(O)c1ccc(O)cc1)N1CCC(Cc2ccccc2)CC1", "note": "(stereo not given)", "redox activity (% of DA3003)": "-1.26% [at 25.6 µM] (inactive)"}
{"compound": "CN1CCC[C@@H]1Cc1c[nH]c2ccc(CCS(=O)(=O)c3ccccc3)cc12", "redox activity (% of DA3003)": "-2.7% (inactive)"}
{"compound": "CCN(CC)CCCC(C)Nc1c2ccc(Cl)cc2nc2ccc(OC)cc12", "note": "(stereo not given)", "redox activity (% of DA3003)": "-0.0702% [at 25.6 µM] (inactive)"}
{"compound": "OCC(O)CN1CCN(c2ccccc2)CC1", "note": "(stereo not given)", "redox activity (% of DA3003)": "-7.05% (inactive)"}
{"compound": "c1ccc(CN(CC2=NCCN2)c2ccccc2)cc1", "redox activity (% of DA3003)": "-7.06% (inactive)"}
{"compound": "COc1ccc2c(c1)C(=O)N(CCc1ccc(S(=O)(=O)NC(=O)NC3CCCCC3)cc1)C(=O)C2(C)C", "redox activity (% of DA3003)": "19.3% (inactive)"}
{"compound": "O=C1Nc2ccc(Cl)cc2[C@@](C#CC2CC2)(C(F)(F)F)O1", "redox activity (% of DA3003)": "-2.37% (inactive)"}
{"compound": "Cc1cccc(Nc2cc(Cl)nc(SCC(=O)O)n2)c1C", "redox activity (% of DA3003)": "0.574% (inactive)"}
{"compound": "CC(C)(C(=O)O)c1ccc(C(O)CCCN2CCC(C(O)(c3ccccc3)c3ccccc3)CC2)cc1", "note": "(stereo not given)", "redox activity (% of DA3003)": "8.41% (inactive)"}
{"compound": "CC/C=C(\\C(=O)N[C@@H]1C(=O)N2C(C(=O)OCOC(=O)C(C)(C)C)=C(COC(N)=O)CS[C@H]12)c1csc(N)n1", "redox activity (% of DA3003)": "19.3% (inactive)"}
{"compound": "CCCCN1CCCC[C@H]1C(=O)Nc1c(C)cccc1C", "redox activity (% of DA3003)": "7.24% (inactive)"}
{"compound": "C[C@]12CC[C@@H]3c4ccc(O)cc4CC[C@H]3[C@@H]1CC[C@@H]2OC(=O)CCC1CCCC1", "redox activity (% of DA3003)": "-5.61% (inactive)"}
{"compound": "Cc1cc(C(C#N)c2ccc(Cl)cc2)c(Cl)cc1NC(=O)c1cc(I)cc(I)c1O", "note": "(stereo not given)", "redox activity (% of DA3003)": "-4.24% (inactive)"}
{"compound": "O=c1[nH]cnc2c1ncn2[C@@H]1O[C@H](CO)[C@@H](O)[C@H]1O", "redox activity (% of DA3003)": "-4.46% (inactive)"}
{"compound": "CCOc1nc2cccc(C(=O)O)c2n1Cc1ccc(-c2ccccc2-c2nn[nH]n2)cc1", "redox activity (% of DA3003)": "-2.4% (inactive)"}
{"compound": "CC(C)(C)C(=O)C(Oc1ccc(Cl)cc1)n1ccnc1", "note": "(stereo not given)", "redox activity (% of DA3003)": "-0.93% (inactive)"}
{"compound": "CN1CCOC(c2ccccc2)c2ccccc2C1", "note": "(stereo not given)", "redox activity (% of DA3003)": "-1.58% (inactive)"}
